Screening results from PubChem.
JMJD2A Tudor inh = blocks the human JMJD2A Tudor domain; AlphaScreen JMJD2A-Tudor / H3K4me3 peptide binding; Potency, µM (top dose mostly 114 µM), inactives show at the highest dose activity change, negative = inhibition, hits mostly inhibitors; AID 504339; hit rate 4.4% among 390,000; O75164; note: potency is the fitted concentration of half-maximal effect; % is set by controls: 0 for no effect and ±100 for the full control effect; nearly all actives have a fitted effect of over 50% in size
HP1b binding inh = blocks HP1-beta chromodomain binding to methylated histone tails | hit rate 0.56% among 390,000 | Potency, µM (top dose mostly 114 µM), for the others: at the highest dose activity change, negative = inhibition, hits mostly inhibitors | AID 540317 | AlphaScreen HP1-beta / biotin-H3K9me3 peptide binding; note: potency is the fitted concentration of half-maximal effect; nearly all actives have a fitted effect of over 70% in size
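AlphaScreen: HP1-beta (50 nM) preformed 30 min with biotin-H3(1-18)K9me3 peptide (50 nM) in PBS pH 7.4, 0.01% Tween-20. Compound added for 30 min at RT, then streptavidin donor/nickel chelate acceptor beads (10 ug/mL) for 30 min.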
BAZ2B inh = inhibitors of human BAZ2B bromodomain; Potency, µM (series often up to 114 µM), inactives show top-dose activity change, negative = inhibition, most hits filed as inhibitors; hit rate 4.4% among 360,000; Q9UIF8; AlphaScreen BAZ2B-H3K14Ac peptide displacement; note: potency is the fitted concentration of half-maximal effect; % is set by controls: 0 for no effect and ±100 for the full control effect; nearly all actives have a fitted effect of over 60% in size
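Compounds, titrated to a top concentration of 110 uM, were incubated 30 min at room temperature with preformed BAZ2B/acetyl-K14 H3 peptide complex (50 nM each). Proximity signal was measured by AlphaScreen after 20 min with beads.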
G9a block = G9a (human) methyltransferase inhibition | Q96KQ7 | G9a H3K9 monomethylation, AlphaScreen, 2 h | Potency, µM (top dose mostly 102 µM), without a hit: top-dose activity, negative = inhibition, hits mostly inhibitors | hit rate 8.8% among 350,000 | AID 504332; note: potency is the fitted concentration of half-maximal effect; % is set by controls: 0 for no effect and ±100 for the full control effect; nearly all actives have a fitted effect of over 75% in size
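AlphaScreen detection with an anti-monomethyl H3K9 antibody quantified product after a 2 h room-temperature reaction containing 500 nM biotinylated H3K9 peptide, 20 µM SAM and 20 nM enzyme, which had been preincubated 15 min with compound.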
Six1-Eya2 inh = inhibitors of human Six1/Eya2 interaction | AlphaScreen GST-Six1/His-Eya2 binding, biochemical; hits give low values | activity change, % (no concentration beside the values) | hit rate 0.56% among 360,000 | Q15475+O00167 | AID 651725; in the data active = activity change below about -65%; inconclusive = mostly about -30% to -63%; note: % is set by controls: 0 for no effect and ±100 for the full control effect
Target sequence (O00167 whole entry, looked up): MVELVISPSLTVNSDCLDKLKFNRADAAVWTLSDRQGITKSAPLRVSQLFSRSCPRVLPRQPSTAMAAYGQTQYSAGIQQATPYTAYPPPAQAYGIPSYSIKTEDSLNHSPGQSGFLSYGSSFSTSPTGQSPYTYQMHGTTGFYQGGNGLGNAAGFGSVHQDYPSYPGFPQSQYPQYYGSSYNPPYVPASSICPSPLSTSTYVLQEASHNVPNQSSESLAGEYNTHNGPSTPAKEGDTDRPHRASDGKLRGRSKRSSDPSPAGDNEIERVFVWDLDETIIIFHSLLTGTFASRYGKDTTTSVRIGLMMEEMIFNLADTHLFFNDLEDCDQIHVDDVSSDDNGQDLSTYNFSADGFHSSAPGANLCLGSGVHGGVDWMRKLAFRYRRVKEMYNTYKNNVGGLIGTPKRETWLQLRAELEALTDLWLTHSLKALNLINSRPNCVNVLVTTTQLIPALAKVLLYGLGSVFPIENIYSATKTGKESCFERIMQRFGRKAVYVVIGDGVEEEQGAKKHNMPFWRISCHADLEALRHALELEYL
Target sequence (Q15475 whole entry, looked up): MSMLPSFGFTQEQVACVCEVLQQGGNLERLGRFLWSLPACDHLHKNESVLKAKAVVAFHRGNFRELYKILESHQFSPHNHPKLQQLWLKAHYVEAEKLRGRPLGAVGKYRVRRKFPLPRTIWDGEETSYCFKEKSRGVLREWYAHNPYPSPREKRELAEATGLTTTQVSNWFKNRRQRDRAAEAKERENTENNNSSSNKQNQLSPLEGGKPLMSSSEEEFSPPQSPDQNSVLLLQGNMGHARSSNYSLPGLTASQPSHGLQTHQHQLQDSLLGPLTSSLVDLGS
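AlphaScreen luminescence read after one hour at 37 °C in darkness. Pin-transferred compounds met GST-Six1 and His-Eya2 protein (5X stock 250 nM/500 nM) plus glutathione donor and Ni-chelate acceptor beads (5X, 50 ug/mL).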
CtBP-E1A inh = inhibitors of CtBP/E1A interaction. AlphaScreen GST-E1A/His-CtBP binding, 1536-well; hits give low values. activity change, % (test concentration not listed). hit rate 0.49% among 340,000. AID 651724; in the data active = activity change below about -65%; inconclusive = mostly about -30% to -63%; note: % is set by controls: 0 for no effect and ±100 for the full control effect
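In 5 uL wells, 23 nL compound meets equimolar GST-E1A and His-CtBP (5X stock 125 nM each) for 2 h, 37 °C. Beads (5X, 50 ug/mL) then 1 h, 37 °C, dark.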
* = called active by the depositor; ? = inconclusive; . = no result given; ! = not confirmed by another sample; [ ] = remark or other dose. Hits are enriched below; roughly 10% of the tested compounds scored in any of these assays. Unless noted, calls come from the whole dose curve; as a rule, active = well fitted inhibition curve with a large enough effect; inconclusive = small, poorly fitted or top-dose-only effect; inactive = no such curve, though single readings can be large or run the other way.

SMILES | JMJD2A Tudor inh | HP1b binding inh | BAZ2B inh | G9a block | Six1-Eya2 inh | CtBP-E1A inh
CCCOc1ccccc1C(=O)N(Cc1cccc(Br)c1)C1CCS(=O)(=O)C1 (stereo unspecified) | -9.0% | 22.1% | -3.5% | 30.8% | -1.3 | 3.8
Brc1csc(/C=N/Nc2nc3ccccc3s2)c1 | -28.4% | 15.2% | 0.9% | 11.7% | -12.1 | -7.1
OC(c1ccc(-c2ccccc2)cc1)c1ncc(-c2ccccc2F)[nH]1 (stereo unspecified) | . | . | . | . | -9.4 | -10.6
Cc1n[nH]c(=S)n1/N=C/c1ccc(OCc2ccc(Cl)cc2)cc1 | -20.8% | 31.7% | 2.6% | ? | -0.8 | -1.6
NC(=O)c1ccsc1NC(=O)COC(=O)Cc1ccccc1[N+](=O)[O-] | . | . | . | . | 1.9 | -9.9
Cc1ccc2c(c1)NC(=O)C(CC(=O)NC1CCCCC1C)O2 (stereo unspecified) | 2.1% | 60.3% | 5.0% | 44.7µM* | 4.5 | 6.2
CCOC(=O)c1c(NC(=O)CSc2nnc(Cc3ccccc3)o2)sc(C(C)=O)c1C | -9.4% | 9.7% | -24.5% | 2.3%[2.33 µM] | -1.7 | -11.4
CCOC(=O)c1ccc(N=C2SC(C(=O)NC)CC(=O)N2Cc2ccc(F)cc2)cc1 (stereo unspecified) | 4.4% | 33.2% | -6.6% | 10.7% | 3.6 | 9.3
COc1cccc(Cn2cccc(NC(=O)NC3CCCCC3)c2=O)c1 | -13.9% | 10.1% | ? | ? | -8.0 | -9.3
S=c1[nH]ncn1/N=C/c1ccc(Br)cc1 | 7.94µM* | -5.3% | -29.1% | 1.26µM* | 4.5 | -1.6
CCCCC1C(=O)N(c2ccccc2)N(c2ccc(O)cc2)C1=O (stereo unspecified) | 56.2µM* | ? | 5.1% | 3.55µM*! | -2.3 | 0.7
C=C1C(=O)[C@]23[C@H](O)[C@H]1CC[C@H]2[C@@]12COC3(O)[C@H](O)[C@@H]1C(C)(C)CC[C@@H]2O | . | . | . | 7.08µM* | . | .
CN(CC(=O)Nc1c(Cl)cccc1Cl)C(=O)c1cc2ccccc2cc1O | -8.9% | 2.9% | 12.8% | ? | 3.0 | -23.4
CCCN(CCC)CC(O)CN(c1cc([N+](=O)[O-])ccc1OC)S(=O)(=O)c1ccccc1 (stereo unspecified) | -25.5% | 20.8% | -35.9% | 56.2µM* | -8.5 | -6.9
CCCC(c1nnnn1CS(=O)(=O)c1ccc(C)cc1)N1CCN(C2CCCC2)CC1 (stereo unspecified) | ? | -13.6% | -25.0% | 50.1µM* | 4.5 | -1.1
CCCn1c(CN2CCN(C(=O)c3ccco3)CC2)nc2cc(S(=O)(=O)N(C)C)ccc21 | -8.2% | ? | 20.4% | 39.8µM* | 11.6 | -20.2
COc1ccc(-n2c(CNC(=O)COc3ccccc3)n[nH]c2=S)cc1 | 11.2µM* | 37.1% | -17.9% | ? | -7.1 | 2.1
O=C(Nc1nc(-c2ccc(F)cc2)cs1)c1cccnc1 | -0.4%[57.1 µM] | 24.7% | 11.3% | -31.5% | 0.0 | 7.1
CCn1c(C)nc2cc(C(=O)NNC(=S)Nc3ccc(F)cc3)ccc21 | -5.8% | 26.0% | -0.2% | 44.7µM* | 4.5 | -2.5
O=C(Nc1ccccc1)c1cc(-c2ccccc2Cl)no1 | 28.2µM* | -2.3% | 5.1% | 41.7% | -3.9 | 7.7
Nc1nc2c(c(=O)[nH]1)C(c1ccccc1)C1=C(N2)c2ccccc2C1=O (stereo unspecified) | -6.1% | 2.2% | ? | ? | ? | .
O=C(N/N=C/c1cn(Cc2cccc(F)c2)c2ccccc12)c1cc(O)cc(O)c1 | 7.08µM* | 11.2µM* | 6.31µM* | . | -75.1* | -72.5*
CN(C)c1cccc2c1c(NC(=O)Nc1ccc(Cl)cc1Cl)nn2C | -19.9% | 25.2% | 0.5% | -9.6% | -10.3 | .
O=c1cc(CSc2ccc(Cl)cc2)[nH]c2[nH]n(-c3ccccc3)c(=O)c12 | ? | ? | 35.5µM* | 39.8µM* | -3.9 | 1.5
COc1ccccc1/C=C1\N=C(C(C)(C)C)OC1=O | 50.1µM* | ? | 40.0% | 84.0% | 4.0 | .
